The full list was thinned out, with hits kept by preference.
nsP2pro primary: blocks chikungunya virus nsP2 protease peptide cleavage. 1.1% of 31,000 active. Potency, µM (titrated, usually from 24.9 µM), for the others: at the highest dose activity change, negative = inhibition, actives largely listed as inhibitors. AID 1964107. FRET peptide cleavage, nsP2pro, fluorescence 1 h; also: nearly all actives have a fitted effect of over 60% in size
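Recombinant nsP2pro (150 nM) was preincubated with compound 15 min at room temperature in 10 mM Tris-HCl pH 8.0, 0.01% Tween 20. Peptide 2 FRET substrate (2.5 uM) was then added and fluorescence read after 1 h. Seven-point series, up to 25 uM.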
CHIKV nsP2 cell: cell-based CHIKV nsP2 protease inhibition, secondary; AID 1964100; shares compounds with nsP2pro primary; Potency, µM (titrated, usually from 51.1 µM), inactives show at the top dose activity change, negative = inhibition, usual class: inhibitors; 10% of 450 active; cell-based CHIKV nsP2 protease reporter assay; also: nearly all actives have a fitted effect of over 70% in size
NSP2 full ctr: selectivity test for CHIKV nsP2 protease inhibitors: full-length NSP2 | shares compounds with nsP2pro primary | Full-length CHIKV NSP2 protease enzymatic counterscreen | Potency, µM (titrated, usually from 50.7 µM), for the others: at the highest dose activity change, negative = inhibition, hits mostly inhibitors | 39% of 410 active | AID 1964101; also: nearly all actives have a fitted effect of over 65% in size
Furin counterscr: human furin inhibition, counterscreen for nsP2pro inhibitors; shares compounds with nsP2pro primary; Recombinant human furin enzymatic counterscreen, fluorogenic substrate; Potency, µM (doses to about 50.6 µM), for inactives: at the highest dose activity change, negative = inhibition, hits mostly inhibitors; 6% of 410 active
nsP2 NS23 pep: nsP2pro inhibition on native NS2/3 peptide substrate; AID 1964103; 34% of 410 active; shares compounds with nsP2pro primary; Potency, µM (doses to about 51 µM), inactives show at the top dose activity change, negative = inhibition, actives largely listed as inhibitors; Purified CHIKV nsP2 protease, endogenous NS2/3 peptide cleavage; also: nearly all actives have a fitted effect of over 55% in size
Papain cs: papain protease inhibition, counterscreen for nsP2pro inhibitors | Potency, µM (titrated, usually from 51 µM), for inactives: top-dose activity change, negative = inhibition, usual class: inhibitors | 5% of 410 active | purified papain protease activity, enzymatic inhibition | shares compounds with nsP2pro primary
nsP2pro confirm: confirmation of CHIKV nsP2 protease inhibitors; shares compounds with nsP2pro primary; CHIKV nsP2 protease enzymatic activity, qHTS; Potency, µM (top dose mostly 25.5 µM), for inactives: at the highest dose activity change, negative = inhibition, most hits filed as inhibitors; 43% of 410 active; AID 1964105; also: nearly all actives have a fitted effect of over 75% in size
HCV NS3 counter: HCV NS3/4A protease inhibition, counterscreen. AID 1964106. HCV NS3/4A protease biochemical counterscreen. 20% of 410 active. shares compounds with nsP2pro primary. Potency, µM (titrated, usually from 50.9 µM), most hits filed as inhibitors; also: nearly all actives have a fitted effect of over 55% in size
* hit, by the source's call; i = inactive; ? = inconclusive; [ ] = dose if it differs, or a comment. Calls follow the shape of the full dose curve. % is scaled to controls: 0 for no effect and ±100 for the full control effect; potency is read from the fitted curve at half-maximal effect.

SMILES | nsP2pro primary | others
CC(=O)O[C@@H]1[C@@H](OC(=O)/C=C/c2ccccc2)[C@H](C)O[C@@H](O[C@H]2[C@@H]3C=CO[C@@H](O[C@@H]4O[C@H](CO)[C@@H](O)[C@H](O)[C@H]4O)[C@@H]3[C@@]3(CO)O[C@@H]23)[C@@H]1OC(C)=O | -10%[10 µM]
CCC(O)(C(=O)OCc1ccccc1NC(=O)CCC(=O)O)C(C)O (stereo not given) | -9%
Cc1cccc(N2CCN(S(=O)(=O)c3cc(C(=O)Nc4ccc(Oc5ccccc5)cc4)ccc3F)CC2C)c1 (stereo not given) | -13%
O=C(Nc1nc(-c2ccccc2)cs1)c1ccncc1NS(=O)(=O)c1cccc(Cl)c1 | i
CC(=O)Nc1sc2c(c1-c1nc3ccccc3s1)CCN(C1COC1)C2 | -16%
O=C(c1cc(-c2ccsc2)c2nncn2n1)N1CCN(Cc2ccccc2)CC1 | -1%
Cc1nn(-c2ccc(C(F)(F)F)cc2)c(C)c1[C@@H]1C=C[C@@H](NC(=O)NC(C)C)C1 | 1.4µM* | CHIKV nsP2 cell=2.1µM*;NSP2 full ctr=-4%;Furin counterscr=15µM*;nsP2 NS23 pep=19µM*;Papain cs=-1%;nsP2pro confirm=2.6µM*;HCV NS3 counter=12µM*
Cc1cc(NS(=O)(=O)Cc2ccc(NC(=O)Cc3ccc(Cl)c(Cl)c3)cc2)no1 | i
O=c1oc2cc(O)ccc2c2ccc(O)cc12 | -8%
Cc1oc(C(C)C)cc1C(=O)N1CC[C@](C)(O)[C@@H](O)C1 | -17%
Cc1ccc(S(=O)(=O)Nc2cnccc2C(=O)Nc2nc(-c3nc4ccccc4s3)cs2)cc1 | i
CCCCCCCCCCCCCCCCCC(=O)O | ? | CHIKV nsP2 cell=5%;NSP2 full ctr=3.7µM*;Furin counterscr=5%;nsP2 NS23 pep=-19%;Papain cs=21µM*;nsP2pro confirm=4µM*;HCV NS3 counter=i
Cc1nc(C)c(-c2ccc3ncnc(NCCc4cnc[nH]4)c3c2)s1 | i
Cc1cc(NS(=O)(=O)c2ccc(NC(=O)CCc3ccc(Cl)c(Cl)c3)cc2)no1 | i
COc1ccc(C2(C(=O)N3CCOCC3)CCOCC2)cc1 | 1%
O=C(c1ccco1)n1nc(-c2ccccc2)nc1NCc1ccc(Cl)cc1 | -14%
CC(C)(O)C1CC(=O)C2(C)C(CCC3(C)C(c4ccoc4)OC(=O)C4OC432)C12CCC(=O)OC2 (stereo not given) | 0.86µM* | CHIKV nsP2 cell=2%[17.6 µM];NSP2 full ctr=?;Furin counterscr=6%[17.3 µM];nsP2 NS23 pep=-19%[17.2 µM];Papain cs=-8%[17.2 µM];nsP2pro confirm=?;HCV NS3 counter=?
CNc1sc(-c2cccc3ccccc23)nc1C(=O)OC | -4%
Cc1cc(C)nc(NC(=S)N2CCN(c3ccc4nccn4c3)CC2)c1 | -16%
COc1cccc2sc(NC(=O)c3ccc4c(c3)OCCN(C3CCC3)C4)nc12 | i
NC(=O)C1CCN(c2ncc(-c3ccc4c(c3)OCO4)s2)CC1 | -5%
CC1=C(c2ccc(C)c(C)c2)S(=O)(=O)N=C1N1CCC(C(=O)NCc2ccc(Cl)cc2)CC1 | -4%
C=C(C(=O)O[C@H]1C/C(C)=C/CC/C(CO)=C/[C@H]2OC(=O)C(=C)[C@H]12)C(O)CO (stereo not given in full) | 5.4µM* | CHIKV nsP2 cell=?;NSP2 full ctr=10µM*;Furin counterscr=-4%[33.5 µM];nsP2 NS23 pep=?;Papain cs=-5%[33.5 µM];nsP2pro confirm=4.4µM*;HCV NS3 counter=i
Cc1ccc(C)c(SC2CS(=O)(=O)c3ccccc32)c1 (stereo not given) | -3%
CC(=O)NCc1nnc2n1C(C(=O)NC1CCCCCC1)CC2 (stereo not given) | -22%[39.2 µM]
SMILES | nsP2pro primary | others
O=C(/C=C/c1ccccc1Br)NCCc1nc2ccccc2[nH]1 | 3%
OC(CCN1CCCCC1)(c1ccccc1)C1CCCC1 (stereo not given) | -6%
CC(C)(C#Cc1ccc(-c2ccc(Cl)c3c(NS(C)(=O)=O)nn(CC(F)(F)F)c23)c([C@H](Cc2cc(F)cc(F)c2)NC(=O)Cn2nc(C(F)(F)F)c3c2C(F)(F)[C@@H]2C[C@H]32)n1)S(C)(=O)=O | -14%
NCCCC[C@H](NC(=O)[C@@H]1CCCN1C(=O)[C@@H]1CSSC[C@H](N)C(=O)N[C@@H](Cc2ccccc2)C(=O)N[C@@H](Cc2ccccc2)C(=O)N[C@@H](CCC(N)=O)C(=O)N[C@@H](CC(N)=O)C(=O)N1)C(=O)NCC(N)=O | -12%
S=C(Nc1cc(Cl)ccn1)N1CCN(c2ccc(Cl)cc2Cl)CC1 | 0%
N#Cc1ccc(-c2ccc(C3Nc4ccccc4C(=O)N3O)o2)cc1 (stereo not given) | 10µM* | CHIKV nsP2 cell=23µM*;NSP2 full ctr=0%;Furin counterscr=-14%;nsP2 NS23 pep=-11%;Papain cs=-17%;nsP2pro confirm=?;HCV NS3 counter=i
Cc1cc(C)nc(NC(=S)N2CCN(c3ccc(C(F)(F)F)cc3Cl)CC2)c1 | -5%
CCOC(=O)c1c(NC(=O)c2nc(S(C)(=O)=O)ncc2Cl)sc(C(C)=O)c1C | ? | CHIKV nsP2 cell=3.7µM*;NSP2 full ctr=?;Furin counterscr=-12%;nsP2 NS23 pep=4.6µM*;Papain cs=-3%;nsP2pro confirm=-96%;HCV NS3 counter=?
Cc1ccc(CNC(=O)c2cc3sccc3n2Cc2ccc(F)cc2)cc1 | 14%
Cc1cc(-c2nc(-c3ccc(OC(F)(F)F)cc3)no2)nn1Cc1ccnc(N2CCN(C3CC3)CC2)c1 | -2%
CCCCCCC(COC(=O)c1cccnc1)(COC(=O)c1cccnc1)COC(=O)c1cccnc1 | 3%
Cn1c(CCCC(=O)O)nc2cc(N(CCCl)CCCl)ccc21 | 9.9µM* | CHIKV nsP2 cell=-9%;NSP2 full ctr=16µM*;Furin counterscr=5%;nsP2 NS23 pep=?;Papain cs=253%;nsP2pro confirm=8µM*;HCV NS3 counter=?
CCOC(=O)c1ccc(-c2ccc3ncnc(NCc4ccc(C)o4)c3c2)o1 | -3%
Cc1nn(-c2ccccn2)c(C)c1[C@@H]1C=C[C@@H](NC(=O)NC(C)C)C1 | 10µM* | CHIKV nsP2 cell=?;NSP2 full ctr=19µM*;Furin counterscr=-8%;nsP2 NS23 pep=?;Papain cs=-5%;nsP2pro confirm=13µM*;HCV NS3 counter=13µM*
COc1ccc(CNC(=O)c2nc(SCc3ccccc3F)ncc2Cl)cc1 | -19%

Source: PubChem (National Center for Advancing Translational Sciences (NCATS))
